According to PubChem BioAssay AID720596 (The Scripps Research Institute Molecular Screening Center, 2013):
“And” between values parts separate entries of the source, which are not always exact repeats. Identical values can stand only once. About 1,600 (0.43%) of roughly 370,000 compounds were called active. What follows is part of a selection rich in actives, with near analogues and random picks from the rest. Values without a mark were called inactive. No stated cut-off is given here; in the data, active means inhibition above about 24%; inactive means the rest.

target: Major prion protein (Homo sapiens) (UniProt P04156); experiment: reduces human prion protein on the cell surface, primary screen, cell-based, TR-FRET (AID 720596); conditions: cell surface PrPC, TR-FRET read-out; at 13.8 µM; hits give high values; further: 0% = median of the test wells and 100% = reference compound wells

Which inhibition does the source give for `COc1ccc(C(=O)N2CCCCC2c2cc(C(=O)Nc3ccc(F)c(Cl)c3)no2)cc1` (stereo not drawn) here?
The inhibition was -1.86%.

`CCOC(=O)N1CCN(C(=O)c2ccccc2N(Cc2ccccc2)S(=O)(=O)c2ccc(OC)cc2)CC1` was tested. Which inhibition did it give?
The inhibition was 9.59%.

`COc1ccc2c(CC(=O)OCC(=O)Nc3ccccc3[N+](=O)[O-])coc2c1` was tested. Which inhibition did it give?
The inhibition was -12.7%.

For `CCOc1ccc(C(CC(=O)O)n2cnnn2)cc1OC` (stereo not drawn), which inhibition is on record?
The inhibition was -3.65%.

How did the inhibition turn out when `N#Cc1ccc(-c2nc3c(Cl)cc(C(F)(F)F)cn3c2Cc2ccccc2C(F)(F)F)cc1` was run?
Its inhibition is 6.77%.

With `CCc1c(C)nc2cc(C)[nH]n2c1=O` as the compound, how does the inhibition read?
Its inhibition is 1.02%.

How did the inhibition turn out when `CCN(CC(=O)NCc1ccc(Cl)cc1)C(=O)CSc1ccccc1` was run?
Its inhibition is 9.76%.

`C=CCN1C(=O)C2(C(C(=O)OCC)=C(N)Oc3c2c(=O)oc2ccccc32)c2ccccc21` (stereo not drawn) was tested. Which inhibition did it give?
Its inhibition is 8.11%.

With `O=C(CCCNS(=O)(=O)c1cccc2nsnc12)NCCN1CCN(c2ccccc2F)CC1` as the compound, how does the inhibition read?
Its inhibition is -22.9%.

For `COc1ccc(C)cc1NC(=O)CNCc1cccs1`, which inhibition is on record?
Its inhibition is 0.34%.

For `Cc1c(C)n2c(SCC(=O)N3CCCC3)nnc2[nH]c1=O`, which inhibition is on record?
Its inhibition is -1.9%.

Which inhibition does the source give for `CCC(C)NC(=O)N[C@@H](CCSC)C(=O)O` (stereo partly drawn) here?
The inhibition was -4.34%.

With `COc1cc(C)c(C(C)C)cc1S(=O)(=O)n1ccnc1` as the compound, how does the inhibition read?
Its inhibition is -1.35%.

For `CN(C)C(=O)c1nc2ccc(Cl)cn2c1CNCc1cccc(OC(F)(F)F)c1`, which inhibition is on record?
Its inhibition is -9.54%.

Which inhibition does the source give for `O=S(=O)(c1ccccc1)N(Cc1cccc(F)c1)c1ccccc1` here?
The inhibition was 7.38%.

Which inhibition does the source give for `COC(=O)[C@]12C[C@H](CC(=O)NCc3ccc(C)o3)C(=O)N(CCC3=CCCCC3)C1=C[C@H](C(C)(C)C)O[C@@H]2C` here?
The inhibition was 7.81%.

How did the inhibition turn out when `Cc1ccc(SCC(=O)NNC(=O)c2ccc(S(C)(=O)=O)cc2)cc1` was run?
The inhibition was -1.94%.

For `O=C(N/C(=C\c1ccc(F)cc1)C(=O)N1CCCCCC1)c1ccccc1`, which inhibition is on record?
The inhibition was -7.9%.

For `CCCCC(CC)CNCc1cccn1CCN1CCOCC1` (stereo not drawn), which inhibition is on record?
The inhibition was -0.03%.

Which inhibition does the source give for `CCN(CC(=O)NCc1ccc(F)cc1)S(=O)(=O)c1ccc(Cl)s1` here?
The inhibition was -0.88%.

With `Cc1ccc(NC(=O)c2sc3nc(N)c(C#N)cc3c2N)cc1` as the compound, how does the inhibition read?
The inhibition was 29.7% (active).

Which inhibition does the source give for `CCc1nnc(NC(=O)CSc2nnc(COc3ccc(C#N)cc3)n2-c2ccccc2)s1` here?
Its inhibition is 0.08%.

Which inhibition does the source give for `c1ccc(CCC2=NCCn3cccc32)cc1` here?
Its inhibition is -4.1% and -18.3%.

How did the inhibition turn out when `CC1CC1C(=O)OCC(=O)Nc1cccc(F)c1` (stereo not drawn) was run?
The inhibition was -3.56%.

With `CC(=O)N1c2ccc(S(=O)(=O)N3CCCC(C(=O)Nc4ccc(C)cc4C)C3)cc2CC1C` (stereo not drawn) as the compound, how does the inhibition read?
Its inhibition is 6.63%.

`O=C(Nc1c(Cl)c(C2CC2)nn1-c1ccccc1)C(Cl)(Cl)Cl` was tested. Which inhibition did it give?
The inhibition was 1.29%.

For `COC(=O)Cc1[nH]n(-c2nc3ccccc3s2)c(=O)c1C(C)=Nc1ccc(OC)cc1`, which inhibition is on record?
Its inhibition is 32.6% (active).

Which inhibition does the source give for `O=C(Nc1ccc([N+](=O)[O-])cc1)C1CC12CCC2` (stereo not drawn) here?
Its inhibition is 3.59%.

`O=C(/C=C/c1ccc([N+](=O)[O-])o1)NNC(=O)c1ccc(F)cc1` was tested. Which inhibition did it give?
The inhibition was 64.7% (active).

How did the inhibition turn out when `C[C@H]1CN([C@@H](C)CO)C(=O)CCCn2cc(nn2)CO[C@@H]1CN(C)S(=O)(=O)c1cccs1` was run?
The inhibition was 6.24%.

Which inhibition does the source give for `CCNC(=O)Nc1ccc(S(=O)(=O)Nc2cnc(C)nc2C)cc1` here?
The inhibition was -5.43%.

With `Cc1nc(/N=C(\N)NC(=O)NC2CCCCC2)nc2ccccc12` as the compound, how does the inhibition read?
The inhibition was 27.6% (active).

How did the inhibition turn out when `COc1cccc(Cn2cc(COC(=O)Nc3ccc(F)cc3)nn2)c1` was run?
The inhibition was 6.34%.

For `CC(C)(C)NC(=O)NC(=O)COC(=O)C1(C)CC1(Cl)Cl` (stereo not drawn), which inhibition is on record?
Its inhibition is -0.21%.

How did the inhibition turn out when `CC1=CCC2C(=O)N(c3cccc(C(=O)NC(C)c4ccccc4)c3)C(=O)C2C1` (stereo not drawn) was run?
Its inhibition is -1.98%.

For `O/N=C(\C[n+]1ccccc1)c1ccc(Br)cc1`, which inhibition is on record?
Its inhibition is 6.16%.

How did the inhibition turn out when `CNC(=O)C1CN(C(=O)c2cccc(S(=O)(=O)N3CCc4ccccc43)c2)c2ccccc2O1` (stereo not drawn) was run?
The inhibition was 4.01%.

`CCc1c(C)[nH]c(=S)c(C#N)c1C` was tested. Which inhibition did it give?
Its inhibition is 10%.

Which inhibition does the source give for `Cc1c(NC(=O)CN2C(=O)C(=O)N(Cc3ccccc3)C2=O)c(=O)n(-c2ccccc2)n1C` here?
Its inhibition is -0.02%.

For `O=C(/C=C/c1cnc2ccccc2n1)NC1CCCCCC1`, which inhibition is on record?
Its inhibition is -28.9%.

Which inhibition does the source give for `Cc1ccnc(NC(=O)C2CCN(S(=O)(=O)c3c(C)c(C)cc(C)c3C)CC2)c1` here?
Its inhibition is 28.1% (active).

With `CCCOc1ccc(C2C(C(=O)c3ccc(C)o3)=C(O)C(=O)N2CCCn2ccnc2)cc1` (stereo not drawn) as the compound, how does the inhibition read?
The inhibition was 39.3% (active).

With `O=C(COc1ccc2ccc(=O)oc2c1)NCC(O)c1ccccc1` (stereo not drawn) as the compound, how does the inhibition read?
The inhibition was -8.2%.

With `CCOC(=O)c1c(C)[nH]c(=S)c(C#N)c1-c1ccccc1` as the compound, how does the inhibition read?
The inhibition was 36.6% (active).

For `Cc1ccc(Cl)cc1NC(=O)C1CCN(S(C)(=O)=O)CC1`, which inhibition is on record?
The inhibition was 4.88%.

Which inhibition does the source give for `FC(F)(F)c1cccc(NC(=S)OC2CCC23CCC(c2ccccc2)CC3)c1` (stereo not drawn) here?
Its inhibition is 24.4% (active).

With `C=CCn1c(SCC(=O)c2c(N)n(C)c(=O)n(C)c2=O)nc2sc(CC)cc2c1=O` as the compound, how does the inhibition read?
Its inhibition is 2.42%.

How did the inhibition turn out when `Oc1c(Cl)cc(Cl)c(Cl)c1Cc1c(O)c(Cl)cc(Cl)c1Cl` was run?
The inhibition was 28.9% (active).

Which inhibition does the source give for `Cc1ccc(CN2CCCOCCS2(=O)=O)cc1` here?
The inhibition was 2.42%.

With `CCc1c(C)nc2cc(-c3cccs3)[nH]n2c1=O` as the compound, how does the inhibition read?
Its inhibition is 37.9% (active).

Which inhibition does the source give for `CCN(CC)N=Nc1cccc(NC(C)=O)c1` here?
The inhibition was -7.3%.

Which inhibition does the source give for `CC(=O)N1c2ccc(S(=O)(=O)N3CCCC(C(=O)Nc4cccc(F)c4)C3)cc2CC1C` (stereo not drawn) here?
Its inhibition is 51.1% (active).

Which inhibition does the source give for `CCOc1ccccc1OCCCNCc1ccccc1` here?
Its inhibition is -4%.

With `COc1cccc(C(=O)N2CCCC(CCC(=O)NCc3ccc(F)c(F)c3)C2)c1` (stereo not drawn) as the compound, how does the inhibition read?
Its inhibition is 1.57%.

With `C=CCC[C@@H](CCCCC)OC(=O)/C=C/[C@@H](O)[C@H](O)C[C@H](O)CC=C` as the compound, how does the inhibition read?
Its inhibition is -5.85%.

With `CO[C@H]([C@H](C)/C=C/N(C)C=O)[C@@H](C)C(=O)CC[C@H](C)[C@H](O)[C@H](C)[C@H]1OC(=O)/C=C/C(C)=C/[C@H](O)[C@H](OC)C[C@@H]2C=CC[C@@H](C[C@H](OC)[C@@]3(CO3)[C@@H](OC)C[C@@H](OC)[C@@H]1C)O2` as the compound, how does the inhibition read?
Its inhibition is 38% (active).

`Fc1ccc(COc2ccc(-c3nnco3)cc2)cc1` was tested. Which inhibition did it give?
Its inhibition is 1.45%.

Which inhibition does the source give for `CCc1nc2ccc(C(=O)NCCNC(C)=O)cn2c1N(CC)Cc1cccc(Br)c1` here?
Its inhibition is 1.46%.

Which inhibition does the source give for `COc1ccc(C(=O)Nc2nc(-c3ccc(S(=O)(=O)N4CCOCC4)cc3)cs2)cc1` here?
Its inhibition is 27.2% (active).

How did the inhibition turn out when `O=C(/C=C/c1cccc([N+](=O)[O-])c1)OCC(=O)N1CCOCC1` was run?
The inhibition was -2.76%.

How did the inhibition turn out when `O=S(=O)(c1ccc(SCc2ccccc2)nc1)N1CCCCCC1` was run?
Its inhibition is -0.79%.

For `CC(=O)c1c(C)[nH]c(=S)c(C#N)c1-c1ccc(F)cc1`, which inhibition is on record?
The inhibition was 2.25%.

For `COc1ccc(-n2nnnc2SCc2nc(N)nc(N3CCOCC3)n2)cc1`, which inhibition is on record?
Its inhibition is 2.17%.

Which inhibition does the source give for `CC(C)N(C(=O)CSc1nc(COc2ccccc2)nc2ccccc12)C(C)C` here?
Its inhibition is 12.9%.

With `CCNc1nc(NCC)nc(N(C)n2cnnc2)n1` as the compound, how does the inhibition read?
The inhibition was 3.48%.

`O=C(NNC(=O)C(O)c1ccccc1)NC1CCCCC1` (stereo not drawn) was tested. Which inhibition did it give?
Its inhibition is 5.45%.

How did the inhibition turn out when `CC(=O)N1c2ccc(S(=O)(=O)N3CCC(C(=O)NCc4ccc(F)cc4)CC3)cc2CC1C` (stereo not drawn) was run?
The inhibition was -0.57%.

For `COc1cc(OC)c(C(=O)OC(C)C(=O)Nc2cc(C(F)(F)F)ccc2Cl)cc1OC` (stereo not drawn), which inhibition is on record?
Its inhibition is -3.19%.

`COCCNC(=O)C1(C)CCCN(Cc2cccc(F)c2)C1` (stereo not drawn) was tested. Which inhibition did it give?
Its inhibition is 10.6%.

For `COc1ccc(Cl)cc1NC(=O)COc1ccc2c(c1)OCO2`, which inhibition is on record?
Its inhibition is 0.61%.

How did the inhibition turn out when `CCOc1ccc(NC(=O)C2CC(=O)N=C(N)S2)cc1` (stereo not drawn) was run?
The inhibition was 3.27%.

`O=C(COC(=O)CNS(=O)(=O)c1ccc(F)c(F)c1F)NC1CCCC1` was tested. Which inhibition did it give?
Its inhibition is -0.54%.

For `CCCCCCCCCCCCn1ccc(=N)cc1`, which inhibition is on record?
Its inhibition is 34.3% (active).

`Cc1ccc(S(=O)(=O)NCC2CCC(C(=O)N3CCOCC3)CC2)cc1` (stereo not drawn) was tested. Which inhibition did it give?
The inhibition was 9.49%.

Which inhibition does the source give for `O=C(COC(=O)c1cnccn1)Nc1ccc(Cl)cc1C(F)(F)F` here?
Its inhibition is 5.86%.

How did the inhibition turn out when `Cc1ccc(C)c(S(=O)(=O)N2CCCOC2CNC(=O)C(=O)NC2CCCCC2)c1` (stereo not drawn) was run?
Its inhibition is -1.91%.

With `C=CCN(c1ccccc1C(=O)NCC(=O)OCC)S(=O)(=O)c1ccc(C)cc1` as the compound, how does the inhibition read?
The inhibition was 5.82%.

How did the inhibition turn out when `COc1ccc(C(=O)Cn2nnc(-c3ccc(N4CCOCC4)cc3)n2)cc1OC` was run?
Its inhibition is 2.45%.

For `CCN(Cc1ccncc1)C(=S)Nc1ccccc1C`, which inhibition is on record?
Its inhibition is 0.38%.

`O=C(CCCCCN1C(=O)C2C3C=CC(C3)C2C1=O)Nc1ccccc1` (stereo not drawn) was tested. Which inhibition did it give?
The inhibition was 3.7%.

How did the inhibition turn out when `O=C(Nc1ccccc1)N1CCN(Cc2nc3ccccc3c(=O)[nH]2)CC1` was run?
Its inhibition is -8.21%.

For `Cc1ccc(-c2nc3ccccc3c(=O)n2-c2ccc(Br)cn2)cc1`, which inhibition is on record?
The inhibition was 0.03%.

With `Cc1nn(-c2ccccc2)c(=O)c2noc(C)c12` as the compound, how does the inhibition read?
The inhibition was 1.14%.

How did the inhibition turn out when `CCOC(=O)C1(Cc2ccc(Cl)cc2)CCN(C(C)CCn2cccn2)CC1` (stereo not drawn) was run?
Its inhibition is -7.01%.

Which inhibition does the source give for `CCOc1ccc(S(=O)(=O)N(CC(=O)O)c2ccccc2)cc1` here?
The inhibition was -3.25%.

How did the inhibition turn out when `O=C(COC(=O)CNC(=O)C1CCCCC1)Nc1cccc(F)c1` was run?
Its inhibition is -5.42%.

With `COc1cc(C)c(Cl)cc1S(=O)(=O)n1ccnc1` as the compound, how does the inhibition read?
The inhibition was -3.46%.

`CC(=O)c1ccc(S(=O)(=O)N(C)CCCC(=O)N(C)Cc2ccccc2F)cc1` was tested. Which inhibition did it give?
The inhibition was 3.84%.
